Results on 68 compounds are retold here after the antibiotic and cytotoxicity screens of Wong et al. (2023).

Screen size: about 39,000 compounds; about 3,300 (8.5%) were called active. Only a selection was taken, and actives are over-represented in it overall.

This assay has as its system HepG2. Nature of the assay: cytotoxicity call (relative viability < 0.9). Conditions: 10 µM.
On to `C[C@@H]1CCCCO[C@H](CN(C)Cc2ccccc2)[C@H](C)CN([C@H](C)CO)C(=O)c2cc(NC(=O)c3ccccc3)ccc2O1`, for which the cytotoxicity call is “inactive”.
As for `CC(C)[Si]1(C(C)C)O[C@@H](c2ccccc2)c2cc(C3CC3)nc(-c3ccc(Oc4ccccc4)cc3)c21`, the entry is “inactive”; as for `O=C(NCCC1=CCCCC1)c1sc2ccccc2c1Cl`, “inactive”.
For the compound `C[C@H]1CN([C@@H](C)CO)S(=O)(=O)c2ccc(C#Cc3ccncc3)cc2O[C@@H]1CN(C)C(=O)C1CCOCC1`, the cytotoxicity call was “active”.
Regarding `C[C@H]1CN([C@@H](C)CO)C(=O)c2cc(C3=CCCC3)cnc2O[C@@H]1CN(C)C(=O)Nc1ccc(C(F)(F)F)cc1`, the cytotoxicity call was “inactive”.
For `CC(C)NC(=O)Nc1ccc2c(c1)CC(=O)N([C@H](C)CO)C[C@H](C)[C@H](CN(C)Cc1ccc3c(c1)OCO3)O2` the value was “inactive”; for `CCCNC(=O)C[C@@H]1CC[C@@H]2[C@H](COc3ccc(NC(=O)c4ccc5c(c4)OCO5)cc3C(=O)N2C)O1`, “inactive”; for `CS(=O)(=O)Nc1ccc([N+](=O)[O-])cc1Oc1ccccc1`, “inactive”.
Consider `C[C@H](CO)N1C[C@H](C)[C@@H](CN(C)S(=O)(=O)c2cccc(F)c2)Oc2ncc(C#CC3(O)CCCC3)cc2C1=O`, for which the cytotoxicity call is “inactive”.
As to `O=C(C=Cc1ccc(O)cc1)c1ccc(O)cc1O`, the cytotoxicity call was “inactive”.
`N[C@H]1CC[C@@H](NC(=O)[C@H]2CCc3ccccc32)CC1`: the cytotoxicity call is “inactive”.
For `Cc1noc(C)c1NC(=O)N(C)C[C@H]1Oc2c(NS(C)(=O)=O)cccc2C(=O)N([C@@H](C)CO)C[C@H]1C` the value was “inactive”.
`C[C@H](CO)N1C[C@H](C)[C@H](CN(C)S(=O)(=O)c2ccccc2)Oc2cc(C#Cc3ccncc3)ccc2S1(=O)=O`: the cytotoxicity call is “active”.
As for `O=C(C[C@H]1CC[C@H]2[C@@H](COC[C@@H](O)CN2S(=O)(=O)c2ccc(Cl)cc2)O1)N[C@@H]1CCN(Cc2ccccc2)C1`, the entry is “active”; as for `C[C@H]1CCCCO[C@@H](CN(C)C(=O)Nc2ccccc2)[C@@H](C)CN([C@@H](C)CO)C(=O)c2cc(NS(=O)(=O)c3ccc(Cl)cc3)ccc2O1`, “inactive”; as for `CCOC(=O)/C(C#N)=C1/C=CN(C)C=N1`, “active”.
As for `C[C@@H]1CCCCO[C@H](CN(C)Cc2ccccc2)[C@@H](C)CN([C@@H](C)CO)C(=O)c2cc(NC(=O)CCCCCC(=O)Nc3ccccc3N)ccc2O1`, the entry is “inactive”.
With `Oc1c(Cl)cc(Cl)c(Cl)c1Cc1c(O)c(Cl)cc(Cl)c1Cl`, the cytotoxicity call was “active”.
As for `CC(C)NC(=O)Nc1cccc2c1O[C@H](CN(C)S(=O)(=O)c1cccs1)[C@H](C)CN([C@H](C)CO)C2=O`, the cytotoxicity call was “inactive”.
As for `O=S(=O)(NCCCCN(C/C=C/c1ccc(F)cc1)C/C=C/c1ccc(F)cc1)c1cccc2cnccc12`, the entry is “active”; as for `C[C@@H]1CN([C@@H](C)CO)C(=O)c2cccc(N(C)C)c2O[C@@H]1CN(C)S(=O)(=O)c1ccc(Cl)cc1`, “inactive”; as for `C[C@H]1CCCCO[C@@H](CN(C)C(=O)Nc2ccccc2)[C@@H](C)CN([C@@H](C)CO)C(=O)c2cc(NC(=O)Nc3ccccc3)ccc2O1`, “inactive”.
For `COc1ccc(CN(C)C[C@H]2OCCCC[C@H](C)Oc3ccc(NS(=O)(=O)c4ccc(Cl)cc4)cc3C(=O)N([C@@H](C)CO)C[C@@H]2C)cc1` the value was “inactive”; for `Cc1noc(C)c1NC(=O)Nc1cccc2c1O[C@H](CN(C)Cc1ccc(C(F)(F)F)cc1)[C@@H](C)CN([C@H](C)CO)C2=O`, “inactive”.
Take `C[C@@H]1CCCCO[C@H](CN(C)C(=O)Nc2ccc(C(F)(F)F)cc2)[C@H](C)CN([C@H](C)CO)C(=O)c2cc(NC(=O)Nc3ccc(F)cc3)ccc2O1`: the cytotoxicity call was “inactive”.
For `C[C@@H]1CN([C@H](C)CO)C(=O)c2cc(NC(=O)Nc3cccc4ccccc34)ccc2O[C@H]1CN(C)Cc1ccc(Oc2ccccc2)cc1` the value was “active”; for `C[C@H](CO)N1C[C@H](C)[C@H](CN(C)S(=O)(=O)c2cccs2)Oc2ncc(C#Cc3ccccc3)cc2C1=O`, “inactive”.
As for `C[C@@H]1CN([C@@H](C)CO)C(=O)c2cc(NC(=O)C3CCCCC3)ccc2O[C@@H]1CN(C)Cc1ccc(-c2ccccc2)cc1`, the entry is “active”; as for `C[C@@H]1CN([C@H](C)CO)C(=O)c2cc(NC(=O)C3CCCCC3)ccc2O[C@@H](C)CCCCO[C@@H]1CN(C)Cc1ccc(C(F)(F)F)cc1`, “inactive”; as for `C[C@@H]1CN([C@H](C)CO)C(=O)c2cc(NC(=O)Cc3ccccc3)ccc2O[C@@H]1CN(C)Cc1ccc(Oc2ccccc2)cc1`, “inactive”.
As for `C[C@H](CO)N1C[C@H](C)[C@H](CN(C)S(=O)(=O)c2ccc(F)cc2)Oc2ccc(NC(=O)c3ccncc3)cc2C1=O`, the entry is “inactive”; as for `OC[C@H]1O[C@@H](n2cnc3c(N[C@@H]4CCOC4)ncnc32)[C@H](O)[C@@H]1O`, “inactive”; as for `CC(C)(C)NCC(O)COc1ccccc1C1CCCC1.O=S(=O)(O)O` (stereo not drawn), “active”.
With `C[C@H](CO)N1C[C@H](C)[C@H](CN(C)C(=O)c2ccc3c(c2)OCO3)Oc2ncc(C3=CCCC3)cc2C1=O`, the cytotoxicity call is “inactive”.
For `COCC(=O)N(C)C[C@H]1Oc2cc(-c3ccc(C#N)cc3)ccc2S(=O)(=O)N([C@@H](C)CO)C[C@H]1C` the value was “inactive”; for `COc1ccc(S(=O)(=O)N(C)C[C@H]2Oc3ccc(NC(=O)CCC(F)(F)F)cc3CC(=O)N([C@H](C)CO)C[C@@H]2C)cc1`, “inactive”.
For `C[C@@H]1CCCCO[C@@H](CN(C)C(=O)CCC(F)(F)F)[C@@H](C)CN([C@H](C)CO)C(=O)c2cc(NS(=O)(=O)c3ccc(F)cc3)ccc2O1`, the cytotoxicity call was “inactive”.
For `COc1ccc([C@H]2CC=CC[C@H](C)Oc3ccccc3C(=O)N(C)[C@H](Cc3ccccc3)C(=O)N2)c(OC)c1` the value was “inactive”; for `O=[N+]([O-])c1ccc(NCCNCCO)cc1`, “inactive”; for `NC(=O)NCC#Cc1ccc2c(c1)[C@]1(C(=O)N2)[C@H](c2ccccc2OCCO)N2[C@H](c3ccccc3)[C@H](c3ccccc3)OC(=O)[C@H]2[C@@H]1C(=O)O`, “inactive”.
For `C[C@@H]1CCCCO[C@@H](CN(C)Cc2ccccc2)[C@H](C)CN([C@@H](C)CO)C(=O)c2cc(NC(=O)Nc3ccc(C(F)(F)F)cc3)ccc2O1` the value was “active”; for `Cc1noc(C)c1S(=O)(=O)Nc1cccc2c1O[C@H](CN(C)Cc1ccc(C(=O)O)cc1)[C@H](C)CN([C@H](C)CO)C2=O`, “active”; for `N=C(N)c1ccc(OCCCCCOc2ccc(C(=N)N)cc2)cc1.O=S(=O)(O)CCO.O=S(=O)(O)CCO`, “active”.
With `Cc1ccc(S(=O)(=O)Nc2ccc3c(c2)C(=O)N([C@@H](C)CO)C[C@@H](C)[C@@H](CN(C)Cc2ccc(C(F)(F)F)cc2)O3)cc1`, the cytotoxicity call was “inactive”.
Consider `C[C@H]1CN([C@@H](C)CO)C(=O)c2cc(C#Cc3cccnc3)cnc2O[C@@H]1CN(C)S(=O)(=O)c1ccccc1F`, for which the cytotoxicity call is “inactive”.
For `COCCNC(=O)C[C@H]1CC[C@@H](NS(=O)(=O)c2ccc(C)cc2)[C@@H](CO)O1` the value was “inactive”; for `COc1ccc([C@H]([C@H](Cc2ccccc2)OC(C)=O)N(C/C=C\[C@@H](O)c2ccccc2)[C@@H](Cc2ccccc2)C(OC)OC)cc1`, “inactive”; for `C[C@@H]1CN([C@H](C)CO)C(=O)c2cc(NC(=O)Nc3ccc4c(c3)OCO4)ccc2O[C@@H](C)CCCCO[C@H]1CN(C)Cc1ccc(C(F)(F)F)cc1`, “active”.
For the compound `COCCOC(=O)N1C(=O)[C@@]2(c3cc(C#CCNC(N)=O)ccc31)[C@H](c1ccc(O)cc1)N1[C@H](c3ccccc3)[C@H](c3ccccc3)OC(=O)[C@H]1[C@@H]2C(=O)N1CCc2cc(OC)c(OC)cc2C1`, the cytotoxicity call was “inactive”.
Take `CCOC(=O)[C@H]1C/C=C/C[C@H](C(=O)OCC)C(=O)O[C@H]2[C@@H](OC)O[C@H](CO)[C@@H](OC(=O)Nc3ccccc3)[C@@H]2OC1=O`: the cytotoxicity call is “inactive”.
On to `N=C(N)SCCN`, for which the cytotoxicity call was “inactive”.
As for `C[C@H]1O[C@@H](O[C@H]2[C@@H](O)C[C@H](O[C@H]3[C@@H](O)C[C@H](O[C@H]4CC[C@@]5(C)[C@H](CC[C@@H]6[C@@H]5C[C@@H](O)[C@]5(C)[C@@H](C7=CC(=O)OC7)CC[C@]65O)C4)O[C@@H]3C)O[C@@H]2C)C[C@H](O)[C@@H]1O`, the entry is “active”; as for `CC(C)CS(=O)(=O)N1C[C@H]2C[C@H](C(=O)N3CCOCC3)[C@@H](C1)O2`, “inactive”; as for `CCS(=O)(=O)N1[C@H](CO)[C@H](c2ccccc2)C12CN(C(=O)CN(C)C)C2`, “inactive”.
`COc1ccc(CN(C)C[C@H]2OCCCC[C@@H](C)Oc3ccc(NC(=O)C4CCCCC4)cc3C(=O)N([C@@H](C)CO)C[C@@H]2C)cc1`: the cytotoxicity call is “inactive”.
As for `C[C@H]1CN([C@@H](C)CO)C(=O)c2cccc(NC(=O)c3cnccn3)c2O[C@@H]1CN(C)C(=O)Nc1ccc(F)cc1`, the entry is “inactive”; as for `C[C@@H]1CN([C@H](C)CO)C(=O)c2cc(NS(=O)(=O)c3ccc(Cl)cc3)ccc2O[C@@H](C)CCCCO[C@H]1CN(C)Cc1ccc(C(F)(F)F)cc1`, “active”; as for `O=C(CCCCCCC(=O)NO)NO`, “inactive”.
In the case of `COc1ccc(NC(=O)Nc2ccc3c(c2)C(=O)N([C@H](C)CO)C[C@H](C)[C@@H](CN(C)C(=O)Nc2cccc4ccccc24)O3)cc1`, the cytotoxicity call is “inactive”.
On to `C[C@H]1CCCCO[C@H](CN(C)C(=O)Nc2ccc3c(c2)OCO3)[C@@H](C)CN([C@@H](C)CO)C(=O)c2cc(NS(=O)(=O)c3cccs3)ccc2O1`, for which the cytotoxicity call was “inactive”.
For `C[C@H](CO)N1C[C@H](C)[C@@H](CN(C)Cc2ccc(C(F)(F)F)cc2)Oc2ccc(NC(=O)Cc3ccccc3)cc2CC1=O`, the cytotoxicity call is “inactive”.
With `C[C@@H]1CN([C@@H](C)CO)C(=O)c2cc(NC(=O)Nc3ccc(C(F)(F)F)cc3)ccc2O[C@@H](C)CCCCO[C@@H]1CN(C)Cc1ccc(C(F)(F)F)cc1`, the cytotoxicity call was “inactive”.
In the case of `COc1ccc(CN(C)C[C@H]2OCCCC[C@@H](C)Oc3ccc(NC(=O)Nc4ccc5c(c4)OCO5)cc3C(=O)N([C@@H](C)CO)C[C@H]2C)cc1`, the cytotoxicity call was “inactive”.
As for `CO[C@@H](CN(C)C(=O)c1ccc2c(c1)OCO2)[C@H](C)CN([C@@H](C)CO)S(=O)(=O)c1ccc(F)cc1`, the cytotoxicity call is “inactive”.
As for `C[C@H]1CN([C@@H](C)CO)S(=O)(=O)c2ccc(C3=CCCC3)cc2O[C@H]1CN(C)C(=O)Cc1ccncc1`, the entry is “inactive”.
For `C[C@@H]1CCCCO[C@H](CN(C)C(=O)Nc2cccc3ccccc23)[C@H](C)CN([C@H](C)CO)C(=O)c2cc(NS(=O)(=O)c3ccccc3)ccc2O1` the value was “active”; for `COc1ccc([Si](C)(C)[C@@H]2[C@@H](CCO)O[C@]3(C(=O)N(Cc4ccc(N5C(=O)c6cccc7cccc5c67)cc4)c4ccccc43)[C@H]2C)cc1`, “active”.
Take `C[C@H](CO)N1C[C@H](C)[C@H](CN(C)C(=O)c2cccc(F)c2)Oc2cc(C#CC3CC3)ccc2S1(=O)=O`: the cytotoxicity call was “inactive”.
